Results published in PubChem BioAssay.
Several values for one entry are separate records, joined by “and”; a condition that tells them apart may be missing. Identical values can stand only once. Records with an inconclusive call do not appear. For some of these results: Measured potencies and affinities stand elsewhere. Activity calls are given as the source filed them.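 The calls were made as follows, unless noted: active = compounds whose cell count with miR-34 switched on is under 0.7 times the count with it off; inactive = the rest.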

What was measured:
[1] = viability loss with induced miR-34 in A549 – imaging, A549 dox-inducible miR-34, nuclei and caspase counts, primary screen (AID 1347080); details: A549 miR-34 inducible, Hoechst nuclei count, 48 h
[2] = MELAS cybrid and Rieske KO viability enhancers – cell-based, MELAS cybrids, Rieske KO mouse fibroblasts, CellTiter-Glo, primary screen (AID 1508586;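 active = mean z-score across replicates of 1.96 or higher in either the MELAS or the Rieske mutant cell line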;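 also: z relative to plate mean and SD of compound and empty wells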); details: low glucose
[3] = galactose survival enhancers in mitochondrial complex I cybrids – cell-based, galactose medium, ATP luminescence, primary screen (AID 1645843;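 active = z-score of at least 1.8 in each of two replicates, scored against plate mean and spread of sample wells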;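 also: positive z means more ATP and so rescue of galactose-driven cybrid death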); details: complex I mutant cybrid cells, 72 h, stronger effect = higher value
[4] = compounds altering viability of human ES cells (AID 493140; call rule not given here;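 also: cells exposed to compounds for four days before counting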); details: human embryonic stem cell survival screen; stronger effect = higher value
[5] = P. berghei load reduction in hepatocytes – cell-based, HepG2, luciferase luminescence, HepG2 viability, primary screen (AID 624349; in the data active = parasite load remaining mostly below about 12%, no sharp cut-off; inactive = mostly above about 10%;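 also: 100% = mean of DMSO negative control wells on the same plate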); details: P. berghei liver stage in HepG2, luciferase luminescence, concentration not given here; parasite load remaining: stronger effect = lower value; viability: measured here: HepG2 viability without parasites
[6] = molecular target: Mitogen-activated protein kinase 7 (Homo sapiens) (UniProt Q13164); test: Gal4-ERK5 driven luciferase induction – cell-based, HTS, primary screen (AID 1508626;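 active = luciferase signal above three times the same-plate solvent-only control wells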;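 also: luciferase driven by Gal4-ERK5 fusion binding five Gal4 sites before minimal TATA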); details: HeLa Gal4-ERK5 transactivation, 18 h, at 5 µM, stronger effect = higher value
[7] = blockers of MitoPT in mitochondria (AID 1580; call rule not given here); details: isolated mitochondria, permeability transition inhibition
[8] = blockers of polyQ-driven CASP3 activation – cell-based (AID 1583); details: polyglutamine-induced caspase-3 activation, cell assay; stronger effect = higher value;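 tested at 10 µM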
[9] = yeast 75Q aggregation reduction – 75Q-TubU reporter (AID 1593); details: Yeast 75Q polyglutamine aggregation reporter
[10] = blockers of cytochrome c efflux from mitochondria – biochemical, purified mitochondria (AID 1603); details: stronger effect = lower value;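 also: mouse liver mitochondria challenged with calcium chloride; signal normalized to the plate average as 100%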
[11] = polyglutamine aggregate formation blockers (AID 1604); details: polyglutamine-induced protein aggregation inhibition assay; stronger effect = higher value; tested at 2.5 µM
[12] = rescue of PC12 cells from polyQ htt toxicity – LDH release (AID 1610); details: PC12 mutant huntingtin toxicity, final LDH at 4 uM, stronger effect = lower value
[13] = glutamate transport activators, MN-1 cells, MN-1 cell line (AID 1612); details: MN-1 motor neuron cells, stronger effect = higher value;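 also: tested at 1 µM final; 0% = mean of DMSO vehicle wells on each plate; positive means more glutamate uptake than control and negative means less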
[14] = 75Q-TubH aggregate inhibition, S. cerevisiae, yeast (AID 1616); details: S. cerevisiae 75Q-TubH polyglutamine aggregation suppression; stronger effect = higher value
[15] = restoration of touch response, mutant HTT neurons – whole organism, C. elegans mechanosensory neurons, N-terminal huntingtin (AID 1599); details: C. elegans polyQ-huntingtin mechanosensory neurons, stronger effect = higher value
[16] = GFP-Q80 aggregate reduction, neuronal-like cells, cell-based, NGF-treated PC12, GFPQ80 (AID 1614); details: PC12 NGF-treated GFP-polyQ80 inclusion reduction;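 also: lower means fewer inclusions and 0 means no inclusions at all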
[17] = test system: Hepatitis C virus NS3 helicase; test: blockers of NS3h binding to ssDNA – biochemical, fluorescence polarization, LOPAC1280 library, primary screen (AID 687035; in the data active = inhibition above about 37%); details: Purified HCV NS3 helicase, Cy5-dT15 ssDNA binding fluorescence polarization; stronger effect = higher value; concentration not given here
[18] = compounds altering Cy5-DNA-NS3h complex signal – biochemical, LOPAC1280, artefact control for HCV NS3 helicase inhibitor project (AID 687037; call rule not given here); details: Cy5-DNA-NS3h complex fluorescence interference counterscreen
[19] = molecular target: NAD(+) hydrolase SARM1 (Homo sapiens) (UniProt Q6SZW1); test: blocking NAD cleavage by SARM1 SAM-TIR – cell lysate, NAD-Glo luminescence (AID 1508614;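 active = compound whose remaining NAD level is above about 45 nM, limit read from the data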;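 also: higher remaining NAD means stronger inhibition of SARM1 NADase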); details: SAM-TIR HEK293T lysate NADase, at 1 µM, stronger effect = higher value
[20] = compounds altering circadian rhythm period length – cell-based, LOPAC library, luminescence reporter (AID 2774; call rule not given here;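 also: values are relative to mean of DMSO wells on each plate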); details: circadian reporter cells, at 7 µM, actives lie on both sides
[21] = molecular target: ATP-dependent translocase ABCB1 (Homo sapiens) (UniProt P08183); test: P-glycoprotein substrate transport blockade – cell-based (AID 377; in the data active = fluorescence slope change above about 50%); details: MDR1-expressing cells, fluorescent substrate accumulation slope; stronger effect = higher value; concentration not given here
[22] = stronger effect = lower value, cell number ratio, induced over uninduced
[23] = measured here: relative caspase fold change +Dox/-Dox
[24] = measured here: total cells with miR-34 induction, stronger effect = lower value
[25] = measured here: total cells without miR-34 induction
[26] = MELAS cybrid survival, CellTiter-Glo 48 h, stronger effect = higher value
[27] = Rieske KO mouse fibroblast survival, CellTiter-Glo 72 h

Chain of ATP-dependent translocase ABCB1 (Homo sapiens) (P08183 whole entry, looked up): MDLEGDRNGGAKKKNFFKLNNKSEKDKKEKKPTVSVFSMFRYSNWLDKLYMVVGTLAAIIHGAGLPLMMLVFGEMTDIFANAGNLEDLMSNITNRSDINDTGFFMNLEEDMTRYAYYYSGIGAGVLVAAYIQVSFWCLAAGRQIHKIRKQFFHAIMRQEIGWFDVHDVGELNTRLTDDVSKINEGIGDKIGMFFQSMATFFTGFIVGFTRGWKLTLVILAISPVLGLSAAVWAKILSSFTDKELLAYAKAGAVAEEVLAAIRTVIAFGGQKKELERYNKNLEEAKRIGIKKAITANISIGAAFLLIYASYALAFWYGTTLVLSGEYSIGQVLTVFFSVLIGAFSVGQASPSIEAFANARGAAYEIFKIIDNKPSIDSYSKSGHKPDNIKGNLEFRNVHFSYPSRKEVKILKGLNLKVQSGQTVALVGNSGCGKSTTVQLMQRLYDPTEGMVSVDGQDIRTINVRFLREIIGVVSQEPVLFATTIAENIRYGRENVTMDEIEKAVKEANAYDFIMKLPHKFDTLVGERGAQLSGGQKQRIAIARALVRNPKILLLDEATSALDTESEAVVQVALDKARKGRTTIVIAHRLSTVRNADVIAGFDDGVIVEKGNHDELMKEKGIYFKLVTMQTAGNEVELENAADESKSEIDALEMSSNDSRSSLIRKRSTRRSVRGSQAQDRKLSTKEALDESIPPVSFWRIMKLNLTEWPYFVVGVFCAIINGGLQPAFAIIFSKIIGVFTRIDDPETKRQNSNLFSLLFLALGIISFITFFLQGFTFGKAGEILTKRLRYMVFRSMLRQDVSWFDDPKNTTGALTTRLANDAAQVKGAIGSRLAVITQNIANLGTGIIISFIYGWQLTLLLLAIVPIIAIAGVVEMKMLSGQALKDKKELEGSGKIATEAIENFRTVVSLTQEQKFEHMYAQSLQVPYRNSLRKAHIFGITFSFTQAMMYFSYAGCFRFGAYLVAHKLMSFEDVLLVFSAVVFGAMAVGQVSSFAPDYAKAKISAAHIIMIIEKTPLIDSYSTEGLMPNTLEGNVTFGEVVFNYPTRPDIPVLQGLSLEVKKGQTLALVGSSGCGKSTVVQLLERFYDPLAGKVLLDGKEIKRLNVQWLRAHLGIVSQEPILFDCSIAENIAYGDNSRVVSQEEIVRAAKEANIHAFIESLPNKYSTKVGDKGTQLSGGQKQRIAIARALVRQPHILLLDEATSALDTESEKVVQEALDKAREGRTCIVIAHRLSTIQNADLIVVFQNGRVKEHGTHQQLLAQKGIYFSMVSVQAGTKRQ
Chain of Mitogen-activated protein kinase 7 (Homo sapiens) (Q13164 whole entry, looked up, the tested form may be a part): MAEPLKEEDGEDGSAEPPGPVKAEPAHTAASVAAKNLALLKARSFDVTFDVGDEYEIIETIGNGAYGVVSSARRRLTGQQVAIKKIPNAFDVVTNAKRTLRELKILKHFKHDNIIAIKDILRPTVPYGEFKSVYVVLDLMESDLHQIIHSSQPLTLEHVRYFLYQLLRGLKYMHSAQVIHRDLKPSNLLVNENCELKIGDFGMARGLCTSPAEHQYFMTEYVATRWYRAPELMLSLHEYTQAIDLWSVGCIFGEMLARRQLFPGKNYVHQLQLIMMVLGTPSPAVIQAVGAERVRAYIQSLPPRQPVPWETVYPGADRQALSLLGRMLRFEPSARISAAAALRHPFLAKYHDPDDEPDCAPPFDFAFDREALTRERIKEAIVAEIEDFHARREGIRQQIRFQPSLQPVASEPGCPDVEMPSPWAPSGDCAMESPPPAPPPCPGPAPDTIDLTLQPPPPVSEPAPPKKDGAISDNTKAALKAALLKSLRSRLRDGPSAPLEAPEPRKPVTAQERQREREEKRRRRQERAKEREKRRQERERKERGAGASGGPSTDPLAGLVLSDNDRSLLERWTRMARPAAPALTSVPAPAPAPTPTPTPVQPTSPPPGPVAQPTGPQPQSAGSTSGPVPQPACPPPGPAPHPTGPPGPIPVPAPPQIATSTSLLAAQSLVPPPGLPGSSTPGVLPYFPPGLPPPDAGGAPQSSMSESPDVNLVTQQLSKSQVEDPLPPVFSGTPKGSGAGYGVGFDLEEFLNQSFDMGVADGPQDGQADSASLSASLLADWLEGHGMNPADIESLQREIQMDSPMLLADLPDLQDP
Chain of NAD(+) hydrolase SARM1 (Homo sapiens) (Q6SZW1 whole entry, looked up): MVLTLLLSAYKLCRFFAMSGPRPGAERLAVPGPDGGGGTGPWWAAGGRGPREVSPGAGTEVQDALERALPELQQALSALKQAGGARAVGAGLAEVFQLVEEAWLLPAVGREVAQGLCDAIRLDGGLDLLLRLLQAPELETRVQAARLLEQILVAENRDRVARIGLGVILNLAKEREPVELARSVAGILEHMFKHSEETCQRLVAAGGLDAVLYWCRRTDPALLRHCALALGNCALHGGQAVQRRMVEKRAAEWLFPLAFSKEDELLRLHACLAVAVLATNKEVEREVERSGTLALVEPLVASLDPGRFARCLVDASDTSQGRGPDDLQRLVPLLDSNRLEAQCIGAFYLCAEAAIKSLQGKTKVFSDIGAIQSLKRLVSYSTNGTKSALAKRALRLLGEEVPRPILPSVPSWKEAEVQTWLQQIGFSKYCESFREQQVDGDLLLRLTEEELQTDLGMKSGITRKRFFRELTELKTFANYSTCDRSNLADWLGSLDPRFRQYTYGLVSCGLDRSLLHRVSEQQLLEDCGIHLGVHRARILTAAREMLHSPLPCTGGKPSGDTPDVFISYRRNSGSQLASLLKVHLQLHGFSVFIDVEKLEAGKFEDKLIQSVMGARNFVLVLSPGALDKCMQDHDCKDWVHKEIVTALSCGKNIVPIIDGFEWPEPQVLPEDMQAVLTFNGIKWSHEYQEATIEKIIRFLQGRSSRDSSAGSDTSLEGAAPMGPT

## C=C[C@H]1CN2CCC1C[C@H]2C(O)c1ccnc2ccccc12 (some centres undefined)
[1]; [22]
  fold change: 0.935 (inactive)
[1]; [23]
  fold change: 0.691
[1]; [24]
  cell count: 8540
[1]; [25]
  cell count: 9140
[2]; [26]
  z-score: -0.21 (inactive)
[2]; [27]
  z-score: 0.792

## C1CCN(C2CCNCC2)CC1
[1]; [22]
  fold change: 0.919 (inactive)
[1]; [23]
  fold change: 0.5
[1]; [24]
  cell count: 8270
[1]; [25]
  cell count: 9000
[2]; [26]
  z-score: -1.03 (inactive)
[2]; [27]
  z-score: 0.0453
[3]
  z-score: 0.44 (inactive)

## CC(=O)O[C@H]1CC[C@@]2(C)C(=CC[C@@H]3[C@@H]2CC[C@]2(C)C(=O)CC[C@@H]32)C1
[4]
  survival: 0.583 (inactive)
[5]
  parasite load remaining: 73.2% (inactive)
  viability: 93.1%
[1]; stronger effect = lower value
  fold change: 0.892 (inactive)
[1]; [23]
  fold change: 1.2
[1]; [24]
  cell count: 9250
[1]; [25]
  cell count: 10400
[2]; [26]
  z-score: 0.711 (inactive)
[2]; [27]
  z-score: -0.302
[6]
  luciferase signal: 56 AU (inactive)

## CNc1ccc2oc(C[C@@H]3OC4(CC[C@@H]3C)O[C@H](C(C)C(=O)c3ccc[nH]3)[C@H](C)C[C@H]4C)nc2c1C(=O)O (some centres undefined)
[7]
  EC50: 1000 nM (active)
[8]
  inhibition: 86.4%
[9]
  score: -0.79
[10]
  cytochrome c release ratio: 0.48
[11]
  inhibition of aggregation: 51.9%
[12]
  normalised LDH release: 1.68
[13]
  glutamate uptake change: -78%
[14]
  aggregation suppression score: -0.166

## CN1C[C@H](CO)C=C2c3cccc4[nH]cc(c34)C[C@H]21
[8]
  inhibition: 16.6%
[9]
  score: 1.69
[15]
  rescue above control: 7.23
[10]
  cytochrome c release ratio: 1.6
[11]
  inhibition of aggregation: 44.9%
[13]
  glutamate uptake change: -16.1%
[16]
  inclusion score: 2
[14]
  aggregation suppression score: 1.67

## CCCCCN(C)CCC(O)(P(=O)(O)O)P(=O)(O)O
[17]
  inhibition: -2% (inactive)
[18]
  fluorescence ratio (interference): 1 (inactive)

## C#CC(C)(O)CC (centres undefined)
[19]
  remaining NAD: 10 nM (inactive)

## CCC(C)(C)O
[19]
  remaining NAD: 10 nM (inactive)

## C[C@]12CC[C@H]3[C@@H](CC[C@]4(O)C[C@@H](O)CC[C@]34C=O)[C@@]1(O)CC[C@@H]2C1=CC(=O)OC1
[6]
  luciferase signal: 16 AU (inactive)

## COc1cc2c3cc1Oc1cc(ccc1O)C[C@@H]1c4c(cc(OC)c(O)c4Oc4cccc(c4)C[C@@H]3N(C)CC2)CC[N+]1(C)C
[4]
  survival: 7.17 (inactive)
[5]
  parasite load remaining: 52.1% (inactive) and 85.1% (inactive)
  viability: 113% and 81.4%
[1]; [22]
  fold change: 0.822 (inactive)
[1]; [23]
  fold change: 1.32
[1]; [24]
  cell count: 8210
[1]; [25]
  cell count: 9980

## NC(Cn1oc(=O)[nH]c1=O)C(=O)O (centres undefined)
[20]
  period change: -0.055 h (inactive)
[1]; stronger effect = lower value
  fold change: 0.991 (inactive)
[1]; [23]
  fold change: 0.896
[1]; [24]
  cell count: 10000
[1]; [25]
  cell count: 10100
[3]
  z-score: 0.64 (inactive)

## O=C1C=C2C=C[C@@H]3CC2(O1)[C@H]1CCCCN31
[21]
  fluorescence slope change: 28.7% (inactive)
[4]
  survival: 2.33 (inactive)
[5]
  parasite load remaining: 0.53% (active)
  viability: 98.2%
[1]; stronger effect = lower value
  fold change: 0.999 (inactive)
[1]; [23]
  fold change: 0.949
[1]; [24]
  cell count: 2810
[1]; [25]
  cell count: 2810

## COc1ccc2[nH]c3c(c2c1)CCN=C3C
[21]
  fluorescence slope change: 83.4% (active)
[4]
  survival: 10.2 (inactive)
[5]
  parasite load remaining: 105% (inactive) and 62.3% (inactive)
  viability: 98.5% and 75.1%
[1]; stronger effect = lower value
  fold change: 0.83 (inactive)
[1]; [23]
  fold change: 1.33
[1]; [24]
  cell count: 7960
[1]; [25]
  cell count: 9590

## CC(C)CC(NP(=O)(O)O[C@@H]1O[C@@H](C)[C@H](O)[C@@H](O)[C@H]1O)C(=O)NC(Cc1c[nH]c2ccccc12)C(=O)O (some centres undefined)
[20]
  period change: 0.015 h (inactive)
[17]
  inhibition: -2% (inactive)
[18]
  fluorescence ratio (interference): 1 (inactive)
[1]; stronger effect = lower value
  fold change: 0.965 (inactive)
[1]; [23]
  fold change: 0.942
[1]; [24]
  cell count: 10500
[1]; [25]
  cell count: 10900
[3]
  z-score: 0.455 (inactive)

## CCCCC/C=C\C/C=C\C/C=C\C/C=C\CCCC(=O)N[C@H](C)CO
[4]
  survival: 87.2 (inactive)
[1]; stronger effect = lower value
  fold change: 0.941 (inactive) and 1.01 (inactive)
[1]; [23]
  fold change: 0.931 and 0.764
[1]; [24]
  cell count: 5390 and 6000
[1]; [25]
  cell count: 5730 and 5950

## COc1cc2c(cc1OC)[C@@]13CCN4CC5=CCOC6CC(=O)N2C1C6C5CC43 (some centres undefined)
[1]; [22]
  fold change: 0.989 (inactive)
[1]; [23]
  fold change: 1.53
[1]; [24]
  cell count: 8280
[1]; [25]
  cell count: 8360
[3]
  z-score: -0.335 (inactive)

## CC[C@]1(O)CCC2C3CCC4=CCCCC4C3CC[C@@]21C (some centres undefined)
[1]; stronger effect = lower value
  fold change: 1.01 (inactive)
[1]; [23]
  fold change: 1.28
[1]; [24]
  cell count: 5670
[1]; [25]
  cell count: 5590
[3]
  z-score: -0.425 (inactive)

## C/C=C1/C[C@@H](C)[C@](O)(CO)C(=O)OCC2=CCN3CC[C@@H](OC1=O)[C@@H]23
[21]
  fluorescence slope change: 18.1% (inactive)
[4]
  survival: 3.83 (inactive)
[5]
  parasite load remaining: 209% (inactive) and 79.8% (inactive)
  viability: 107% and 75%
[1]; stronger effect = lower value
  fold change: 0.877 (inactive)
[1]; [23]
  fold change: 2.22
[1]; [24]
  cell count: 8650
[1]; [25]
  cell count: 9870

## CCCCC/C=C\C/C=C\C/C=C\C/C=C\CCCC(=O)NCCc1ccc(O)c(O)c1
[4]
  survival: 69.6 (inactive)
[1]; [22]
  fold change: 0.953 (inactive)
[1]; [23]
  fold change: 1.09
[1]; [24]
  cell count: 5250
[1]; [25]
  cell count: 5510

## CN1CCC(c2ccc(F)cc2)C(COc2ccc3c(c2)OCO3)C1 (centres undefined)
[1]; [22]
  fold change: 0.906 (inactive)
[1]; [23]
  fold change: 1.59
[1]; [24]
  cell count: 7350
[1]; [25]
  cell count: 8110
[3]
  z-score: -1.4 (inactive)

## C[C@]12CCC(O)CC1=CCC1C2CC[C@]2(C)C(=O)CCC12 (some centres undefined)
[1]; stronger effect = lower value
  fold change: 1.16 (inactive)
[1]; [23]
  fold change: 1.21
[1]; [24]
  cell count: 7950
[1]; [25]
  cell count: 6860
[3]
  z-score: -0.11 (inactive)

## C/C=C1/C[N+]2(C)CCC34C(=C(C=O)[C@H]1C[C@@H]32)Nc1ccccc14 (some centres undefined)
[21]
  fluorescence slope change: 21.2% (inactive)
[4]
  survival: 3.83 (inactive)
[5]
  parasite load remaining: 95% (inactive)
  viability: 101%
[1]; stronger effect = lower value
  fold change: 0.931 (inactive)
[1]; [23]
  fold change: 1.21
[1]; [24]
  cell count: 8700
[1]; [25]
  cell count: 9340

## CC1=CC(=O)C2=C(C)C[C@H](O)[C@@H]3[C@H](OC(=O)[C@H]3C)[C@@H]12
[4]
  survival: 7.92 (inactive)
[5]
  parasite load remaining: 98.5% (inactive)
  viability: 100%
[1]; stronger effect = lower value
  fold change: 0.829 (inactive)
[1]; [23]
  fold change: 1.6
[1]; [24]
  cell count: 8050
[1]; [25]
  cell count: 9720

## COc1cccc([C@@]2(O)CCCCC2CN(C)C)c1 (some centres undefined)
[1]; stronger effect = lower value
  fold change: 0.881 (inactive)
[1]; [23]
  fold change: 1.09
[1]; [24]
  cell count: 9920
[1]; [25]
  cell count: 11300
[3]
  z-score: 0.56 (inactive)
